D1 potentiator: potentiators of human D1 dopamine receptor | P21728 | HEK293 TREx D1 cells, calcium flux, dopamine EC20 potentiation | potentiation, % at 10 µM | 360,000 tested, 0.036% active; in the data active = potentiation above about 30%; note: 0% is about no effect
Target sequence (P21728 whole entry, looked up): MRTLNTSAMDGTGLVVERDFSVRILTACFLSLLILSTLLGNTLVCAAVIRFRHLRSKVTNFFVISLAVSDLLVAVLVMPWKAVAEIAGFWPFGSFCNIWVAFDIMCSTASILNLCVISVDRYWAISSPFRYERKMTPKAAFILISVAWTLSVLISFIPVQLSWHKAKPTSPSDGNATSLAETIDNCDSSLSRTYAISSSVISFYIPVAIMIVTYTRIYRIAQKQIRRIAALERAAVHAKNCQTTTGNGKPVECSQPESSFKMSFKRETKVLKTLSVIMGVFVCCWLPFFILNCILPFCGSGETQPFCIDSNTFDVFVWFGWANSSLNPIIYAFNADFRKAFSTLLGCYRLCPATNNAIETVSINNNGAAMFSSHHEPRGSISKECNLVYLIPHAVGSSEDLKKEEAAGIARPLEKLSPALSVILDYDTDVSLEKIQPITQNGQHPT
DRD3 agonist: agonists of human D3 dopamine receptor | 410,000 tested, 0.58% active | D3R DiscoveRx beta-arrestin cells, luminescence, 90 min | max activation, % | P35462 | AID 652048; in the data active = max activation above about 30%; note: 0% is about no effect
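Agonist mode: compounds and dopamine controls were applied to plated cells for 90 min at 37 degrees C after an overnight attachment at 1500 cells/well. Luminescent read-out followed 30 - 60 minutes at room temperature with DiscoveRx detection reagent.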
DRD3 antagonist: blocks the human D3 dopamine receptor; P35462; D3R cells, DiscoveRx beta-arrestin luminescence, antagonist mode; active compounds read low; AID 652054; 360,000 tested, 2.5% active; max response, negative = inhibition, %; in the data active = max response below about -50%; note: % is set by controls: 0 for no effect and ±100 for the full control effect
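Cells plated overnight at 1500 cells/well, then exposed to library compounds with dopamine controls for 90 minutes at 37 degrees C. DiscoveRx reagent added for 30–60 minutes at room temperature; luminescence read, quantitative HTS format.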
D1 agonist: human D1 receptor agonism. AID 504660. 360,000 tested, 1% active. activation, % at 2 µM. HEK293 T-REx D1 cells, calcium flux, agonist mode. P21728; in the data active = activation above about 30%; note: 0% is about no effect
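Tetracycline-induced HEK293 TREx D1 cells, force-coupled to calcium signalling, were dye-loaded with a no-wash calcium kit. Compound was pin-added after a 10 s baseline. Fluorescence was read kinetically at 1 cycle/s for 180 s, with calcium rises flagged as agonism.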
D1 antag: human D1 dopamine receptor antagonism | HEK293 TREx D1 cells, calcium flux, dopamine EC80; active compounds read low | activity change, negative = inhibition, % at 10 µM | 360,000 tested, 3.2% active | AID 504652; in the data active = activity change below about -30%; note: % is set by controls: 0 for no effect and ±100 for the full control effect
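Compound effects on dopamine-evoked calcium signalling were measured in tetracycline-induced HEK293 Trex D1 cells. Dopamine at EC80 followed a 180 s compound pre-read, and fluorescence was tracked kinetically for 180 s more.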
* hit, by the source's call; ? = inconclusive; . = not tested or not shown. Hits are enriched below; roughly 6.1% of the tested compounds scored in any of these assays.

SMILES	D1 potentiator	DRD3 agonist	DRD3 antagonist	D1 agonist	D1 antag
O=C(CCC(=O)Nc1ccccc1)N/N=C/c1ccncc1	-3.6	-10.7	-3.0	5.2	-6.0
CCCS(=O)(=O)N1CC(=O)N(c2ccc(C)c(Cl)c2)C(C)(C(=O)NC2CCCCCC2)C1 (stereo unspecified)	4.1	-18.6	.	2.4	-1.0
O=C(Nc1noc2ccccc12)c1ccc(F)cc1	-0.1	4.8	.	3.3	3.6
O=C(NCCn1cc(SCc2ccc(F)cc2)c2ccccc21)c1cccs1	-5.8	7.8	.	-0.9	13.3
O=C(CC1C(=O)NCCN1CCCc1ccccc1)NCCc1ccccc1F (stereo unspecified)	2.1	2.3	-10.1	34.1*	-28.9
O=C(Nc1ccccc1)c1ccccc1NC(=O)[C@H]1CCCC[C@H]1C(=O)O	0.6	-0.2	0.6	7.3	2.1
C[C@@H]1CN([C@H](C)CO)C(=O)Cc2cc(NS(=O)(=O)c3ccc(Cl)cc3)ccc2O[C@H]1CN(C)Cc1ccc(C(F)(F)F)cc1	.	36.6*	17.0	.	.
CCOC(=O)c1c(NC(C)=O)c2c3c(sc2n1Cc1nc(-c2ccccc2OCC)oc1C)CCCC3	-6.7	-7.5	.	-0.1	5.4
O=C(OCc1csc(-c2ccccc2)n1)C1=NN(c2ccccc2)C(=O)CC1	-10.3	-2.4	-3.9	0.1	-35.9*
O=C(N/N=C/c1cc(Cl)cc([N+](=O)[O-])c1O)C1CC1	-3.5	-19.4	-56.6*	0.9	-17.8
CC1CCN(S(=O)(=O)c2cc(C(=O)Nc3ccc(Br)cc3F)n(C)c2)CC1	-3.0	-4.4	.	7.7	-35.2*
CN(c1ccc(C(=O)N2CCN(Cc3ccc4c(c3)OCO4)CC2)cc1)S(C)(=O)=O	-3.9	2.7	-21.6	0.8	-5.5
CCn1c(=O)c(C(=O)NNC(=O)c2ccc(Cl)cc2Cl)c(O)c2ccccc21	2.4	4.2	5.9	29.8	-8.3
CCOC(=O)CNC(=O)C1CCCc2c1[nH]c1ccc(Cl)cc21 (stereo unspecified)	-3.1	8.0	1.3	16.2	-35.4*
Oc1c(CN2CCOCC2)cc(CN2CCOCC2)c(O)c1CN1CCOCC1	.	-1.4	8.1	.	.
O=C(NC(c1ccc(-c2ccccc2)cc1)c1cnccn1)C1CCN(Cc2ccc(Cl)c(Cl)c2)CC1 (stereo unspecified)	.	-13.5	-57.4*	.	.
Brc1ccccc1OCCN1CCOCC1	-2.8	2.4	?	2.1	-10.9
COc1cc(C2CC(=O)NC(SCC(=O)Nc3ccccc3C)=C2C#N)ccc1O (stereo unspecified)	2.0	-5.6	31.6	7.8	-1.9
CCOC(=O)c1cnn(-c2cccc(Cl)c2)c1C1CCN(C(=O)OC(C)(C)C)CC1	1.6	10.5	.	3.4	13.1
O=C(CSc1nc2cc(C(=O)NC3CCCC3)ccc2c(=O)n1CC1CCCO1)c1cccc(Cl)c1 (stereo unspecified)	-3.8	0.8	.	5.9	-36.9*
COc1ccc(CNC(=O)c2cc(-c3cccs3)nc3ccccc23)c(OC)c1	-0.8	3.9	.	3.9	-46.3*
Clc1ccccc1OCc1nc(-c2ccc(Br)o2)no1	.	-0.5	-21.3	11.4	-40.9*
Cc1ccc(NC(=O)C(=O)NCCc2c[nH]c3ccccc23)c(C)c1	1.5	7.0	-6.2	30.2*	4.5
Cn1cc(SCC(=O)Nc2ccc3c(c2)OCCO3)c2ccccc21	-2.1	0.4	10.0	-1.3	-38.9*
Cc1cccc(C(=O)Nc2cccc(C(=O)OCc3cc(=O)n4ccsc4n3)c2)c1	0.2	-2.5	.	-0.4	-2.3
SMILES	D1 potentiator	DRD3 agonist	DRD3 antagonist	D1 agonist	D1 antag
O=C(CNC1CCN(Cc2ccccc2)CC1)Nc1ccc(S(=O)(=O)N2CCCCC2)cc1	-2.8	-20.4	-81.7*	1.4	8.8
O=c1[nH]c(CN2CCN(C/C=C/c3ccccc3)CC2)nc2cc(Cl)ccc12	-6.7	-19.9	-53.1*	8.4	16.9
O=S(=O)(Nc1cccc2cccnc12)c1ccc(S(=O)(=O)N2CCCC2)cc1	5.3	-42.4	-72.4*	3.8	0.4
COc1cc(/C=N/Nc2nc3ccccc3s2)cc([N+](=O)[O-])c1O	2.2	2.4	-0.7	4.0	7.1
COC(=O)CSc1nc(N2CCOCC2)c2c(c1C#N)CC(C)(C)N(C)C2	-4.3	3.1	-53.2*	2.0	-1.0
Cc1ccc2oc(=O)c3cc(C(=O)NCCCN4CCCCCC4)sc3c2c1	2.1	-9.8	-12.0	1.2	7.0
Cc1ccc(/C=N/NC(=O)Cn2nnc(N)n2)cc1	-8.0	-3.7	-9.8	1.5	-74.1*
Cc1ncc(CN2CCC(C(=O)Nc3ccc(Oc4cccnc4)cc3)CC2)cn1	1.9	-4.1	-21.6	3.1	-5.6
COc1ccc(CCN(C)C(=O)C2CC(=O)N(Cc3ccc(C)cc3)C2)cc1OC (stereo unspecified)	.	-0.9	-1.5	1.8	-34.1*
O=C1C(Cc2ccccc2)Nc2ncnc(N3CCN(c4ccccc4)CC3)c2N1Cc1ccc(Cl)cc1 (stereo unspecified)	-5.7	-44.9	-128.1*	1.3	-2.3
C/C(Cn1cnc([N+](=O)[O-])n1)=N/NC(=O)COc1c(Cl)cc(Cl)cc1Cl	-9.2	-9.6	2.4	0.5	-30.4*
O=C(COCc1ccccc1)N[C@@H]1c2ccccc2CC[C@@H]1OCc1ccccc1	.	-20.7	-9.8	.	.
COc1cc(C#Cc2c(-c3cncn3C)n(C)c3ccc(-c4ccc(CN5CCOCC5)cc4)cc23)cc(OC)c1	.	56.8*	132.2	.	.
Cc1cc(NCc2ccccc2)nc(N2CCOCC2)n1	-7.3	-2.6	27.6	1.8	-91.4*
Cc1ccc(-c2nc3ccccc3[nH]2)s1	0.7	-2.5	16.0	2.0	0.5
COc1ccc(S(=O)(=O)NC2CCCCCC2)cc1C(N)=O	-2.1	0.6	1.3	2.0	-1.0
CC(=O)c1ccc(S(=O)(=O)N2CCN(C(=O)c3ccc(N)c([N+](=O)[O-])c3)CC2)cc1	0.6	-0.7	-0.7	1.3	-7.1
Cn1c2ccccc2c(=O)c2c(=O)n(C3CCCCC3)c(-c3cccs3)nc21	-3.6	-22.7	-11.1	116.3*	-32.2*
COc1ccc(CNc2nc3ccccc3n2C)c(OC)c1	-4.4	-2.0	-15.7	11.8	-40.2*
Cc1cc2c(s1)c1cnn(Cc3c(F)c(F)cc(F)c3F)c(=O)c1n2C	7.8	.	.	2.7	6.5
Cc1ccccc1Oc1nc2c(c(=O)n(C)c(=O)n2C)n1Cc1ccc(Br)cc1	0.5	-4.9	.	2.6	-2.7
CC(C)CCN1C(=O)c2ccccc2CC1(C)C(=O)NC1CCC(C)CC1 (stereo unspecified)	1.4	4.7	.	-0.3	-1.5
COc1cc(C(CCN2CCCC2)c2c(OC)cc(OC)c3ccc(=O)oc23)cc(OC)c1OC (stereo unspecified)	-2.8	-28.0	?	1.2	1.1
CNC[C@@H](C)NC[C@@H](Cc1ccccc1)NCCc1ccccc1	-9.2	-3.3	-86.3*	4.5	-3.2

Bioassay records as filed in PubChem BioAssay.
